# Results taken from PubChem BioAssay (NCATS).
# Values without a mark were called inactive. The source made the active and inactive calls.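 The calls were made as follows: active = compounds whose dose series gives a full or clear partial fitted curve of increased nuclear translocation; inconclusive = weak partial curve or effect only at the top dose; inactive = no dose-dependent translocation response.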 Where a SMILES comes first, the peptide text is derived from it.
# Target: Glucocorticoid receptor (Homo sapiens) (UniProt P04150)
# Sequence (P04150 whole entry, looked up): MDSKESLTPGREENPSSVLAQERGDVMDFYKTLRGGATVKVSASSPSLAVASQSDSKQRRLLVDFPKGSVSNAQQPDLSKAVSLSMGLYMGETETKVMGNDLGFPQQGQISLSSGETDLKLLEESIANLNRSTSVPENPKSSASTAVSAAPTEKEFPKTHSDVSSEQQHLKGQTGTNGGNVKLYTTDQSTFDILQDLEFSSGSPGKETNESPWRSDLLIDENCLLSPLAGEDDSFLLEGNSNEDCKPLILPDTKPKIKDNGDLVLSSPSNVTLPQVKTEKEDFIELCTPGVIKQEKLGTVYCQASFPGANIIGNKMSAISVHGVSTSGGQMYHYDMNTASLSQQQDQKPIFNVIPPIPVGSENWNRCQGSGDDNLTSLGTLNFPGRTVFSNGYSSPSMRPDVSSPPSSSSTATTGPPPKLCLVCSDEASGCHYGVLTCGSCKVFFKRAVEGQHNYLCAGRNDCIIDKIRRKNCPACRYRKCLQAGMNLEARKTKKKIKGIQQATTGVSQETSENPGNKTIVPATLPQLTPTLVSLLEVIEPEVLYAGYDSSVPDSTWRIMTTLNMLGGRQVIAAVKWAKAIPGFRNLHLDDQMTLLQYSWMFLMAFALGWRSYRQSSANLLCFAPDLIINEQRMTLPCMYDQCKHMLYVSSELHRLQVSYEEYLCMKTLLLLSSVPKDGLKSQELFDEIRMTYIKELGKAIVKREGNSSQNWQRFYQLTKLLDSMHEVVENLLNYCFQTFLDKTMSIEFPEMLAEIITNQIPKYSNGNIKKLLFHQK
# Test: GR-GFP Redistribution (AID 450)
# Settings: U2OS GR-GFP nuclear translocation, laser cytometry, 2 h
# Source text: NIH Molecular Libraries Screening Centers Network [MLSCN]
# NIH Chemical Genomics Center [NCGC]
# The glucocorticoid receptor (GR) Redistribution assay (BioImage) enables the visualization of GR cytoplasmic to nuclear translocation by the use of a GR-GFP fusion. GR is normally cytosolic, however ligands such as dexamethasone, cause nuclear translocation where the protein binds to response elements and interacts with various co-factors to modulate transcription. Because both functional agonists and antagonists can induce nuclear translocation, this assay can detect ligands regardless of their effects on gene expression. GR-GFP expressing U20S cells were used here. Dexamethasone was the positive control for translocation and data normalization. Detection of nuclear translocation was performed in 1536-well plates using the Acumen laser scanning plate cytometer (TTP LabTech). Validation of this assay and a detailed protocol have been described.
# NCGC Assay Protocol Summary:
# GR-GFP U2OS cells were maintained in DMEM with Glutamax and high glucose, 1% v/v penicillin-streptomycin, and 0.5 mg/mL Geneticin. For cell culture, 10% […] fetal bovine serum (FBS) was used (Invitrogen #26140-079). For cell plating 10% dextran, charcoal-stripped FBS (Hyclone SH30068.03) was used. U2OS cells were trypsin treated, suspended in medium, and passed through a 40 um basket filter. The cells were seeded at 600 cells/5 uL/well into clear-bottom black sided 1536-well plates and incubated for approximately 20 hrs, 37degC, 5%, CO2 in a tissue culture incubator. Twenty-three nL of compound was delivered by pin tool and the plates were incubated as above for 2 hrs. The compounds were tested as a 7-point titration ranging from 46 uM to 0.6 nM. The cells were fixed using the Kalypsys Washer/Dispenser station. The fixing protocol involved aspiration of the cell media, addition of 6 uL/well of PBS, aspiration of PBS, addition of 5uL/well of 100% methanol, aspiration of methanol, and addition of 3 uL/well PBS with 1.5 uM propidium iodide (PI). The plates were read by the Acumen Explorer using a 1 x 8 um scan of the whole well area. PI fluorescence triggered the collection of PI and GFP signals. A nuclei population was defined by a 10 to 100 um width and depth filter that eliminated small and large fluorescent particles. Two subpopulations of nuclei were then defined by peak intensity of GFP fluorescence to obtain translocated and untranslocated objects. The number of translocated objects was used for data normalization.
# Keywords: NIH Roadmap, MLSCN, MLI, MLSMR, sOGT, qHTS, NCGC
# Potency is read from the fitted curve at half-maximal effect.
row,SMILES,Potency
1,COc1ccc(OC)c([C@@H](O)[C@H](C)NC(C)(C)C)c1,> 20.6 µM
2,CC(C)C[C@H](NC(=O)[C@@H]1CCCN1C(=O)[C@@H](N)Cc1ccc(O)cc1)C(=O)NCC(N)=O (H-YPLG-NH2),> 20.6 µM
3,CN1CCc2nc(SCC(=O)OC(C)(C)C)c(C#N)cc2C1,> 20.6 µM
4,CC(C)(O)[C@H]1[C@H]2OC(=O)[C@@H]1[C@]1(O)C[C@H]3O[C@]34C(=O)O[C@H]2[C@]14C (tested in a mixture with another compound),> 46 µM
5,CN1C(=O)CN=C(c2ccc(Cl)cc2)c2cc(Cl)ccc21,> 20.6 µM
6,COC[C@H]1OC(=O)c2coc3c2[C@@]1(C)C1=C(C3=O)[C@H]2CCC(=O)[C@@]2(C)C[C@H]1OC(C)=O,0.838 µM (active)
7,CCOC(=O)[C@@]1(C#N)[C@@H]2C=CC(C(N)=O)=CN2[C@@H](C(N)=O)[C@@H]1c1cccc(Cl)c1,> 20.6 µM
8,C=C[C@@H]1CN2CC[C@@H]1C[C@H]2[C@H](O)c1ccnc2ccccc12,> 46 µM
9,CCCCCCn1c(O)c(C=NC2CCN(Cc3ccccc3)CC2)c(=O)[nH]c1=O,> 20.6 µM
10,CC[C@H](CO)NC(=O)[C@@H]1C=C2c3cccc4[nH]cc(c34)C[C@@H]2N(C)C1,> 46 µM
11,CCCN1CCc2cccc3c2[C@@H]1Cc1ccc(O)c(O)c1-3,> 46 µM
12,Cc1ccc(C)c(C2(O)CC(C)N(C)CC2C)c1 (stereo not given),> 20.6 µM
13,N[C@@H](Cc1cc(O)c(O)cc1O)C(=O)O,> 46 µM
14,CCCCc1nc2ccccc2c(=O)n1-c1ccccc1O,> 20.6 µM
15,COC(=O)C(O)(c1ccc(NC(=O)c2ccco2)c(OC)c1)C(F)(F)F (stereo not given),> 20.6 µM
16,CC(C)OC(=O)c1c(N)n(Cc2ccco2)c2nc3ccccc3nc12,> 20.6 µM
17,CCCCNC(=O)Nc1ccc(C(O)(C(=O)OCC)C(F)(F)F)cc1 (stereo not given),> 20.6 µM
18,CC(C)(C)[C@@]1(O)C[C@@H]2OC(=O)C[C@@]23C(=O)O[C@H]2OC(=O)[C@@H](O)[C@]231,> 46 µM
19,C[C@]1(C(=O)O)[C@@H]2CC[C@@H](O2)[C@@]1(C)C(=O)O,> 46 µM
20,CC1(C)CC(=O)C(C=NCCN2CCN(C(=O)Cc3ccc(F)cc3)CC2)=C(O)C1,> 20.6 µM

row,SMILES,Potency
1,C=CCOC(=O)C1=C(C)OC(N)=C(C#N)C12C(=O)N(CN1CCOCC1)c1ccccc12 (stereo not given),> 20.6 µM
2,O=C(CN1CCN(CCO)CC1)Nc1ccc(Cl)cc1C(=O)c1ccccc1,> 20.6 µM
3,CCOC(=O)C1=C(C)OC(N)=C(C(=O)OCC)[C@@]12C(=O)N(CC(N)=O)c1ccccc12,> 20.6 µM
4,C[C@H]1CCCC=CC2C[C@H](O)C[C@@H]2[C@H](O)/C=C\C(=O)O1 (stereo not given in full),> 46 µM
5,C=CCN1CCc2cccc3c2[C@@H]1Cc1ccc(O)c(O)c1-3,> 46 µM
6,NCC1(c2ccc3c(c2)OCCO3)CCCC1,> 20.6 µM
7,CC(=O)C1(c2ccccc2)CCNCC1,> 20.6 µM
8,O=c1[nH]c(=O)n(Cc2ccco2)c(O)c1C=NCCN1CCOCC1,> 20.6 µM
9,C=CCN1C[C@@H](C)N([C@H](c2ccc(C(=O)N(CC)CC)cc2)c2cccc(OC)c2)C[C@H]1C,> 46 µM
10,CC(=O)N1C[C@@H]2C[C@H](C1)c1cccc(=O)n1C2,> 46 µM
11,C=C[C@@H]1CN2CC[C@H]1C[C@H]2[C@@H](O)c1ccnc2ccccc12,> 46 µM
12,O=c1[nH]c(=O)n(CCc2ccccc2)c(O)c1C=NCCCn1ccnc1,> 20.6 µM
13,C[C@H](N[C@@H](C)CCc1ccccc1)[C@H](O)c1ccc(O)cc1,> 46 µM
14,CCCCC1(CN2CCCC2=O)C(=O)NC(=O)NC1=O,> 20.6 µM
15,C/C(Cl)=C/CC1(CN2CCCC2=O)C(=O)NC(=O)NC1=O,> 20.6 µM
16,CC(C)[C@@]1(NC(=O)[C@@H]2C[C@H]3c4cccc5[nH]cc(c45)C[C@@H]3N(C)C2)O[C@@]2(O)[C@H]3CCCN3C(=O)[C@@H](Cc3ccccc3)N2C1=O,> 46 µM
17,COc1cccc(-n2c(C)nc3ccccc3c2=O)c1,> 20.6 µM
18,CC(C)n1cc2c3c(cccc31)[C@@H]1C[C@H](C(=O)O[C@@H](C)[C@H](C)O)CN(C)[C@H]1C2,> 46 µM
19,C=CCn1c(O)c(C=NCCN(C)C)c(=O)[nH]c1=O,> 20.6 µM
20,CC(=O)[C@@]1(O)CC[C@H]2[C@@H]3CC=C4C[C@@H](O)CC[C@]4(C)[C@H]3CC[C@@]21C,> 20.6 µM
